In the library only some 3.8% were active in any assay of this set; here they are far more common.
VDR inh: Inhibitors of the vitamin D receptor (VDR): qHTS; VDR-SRC2-3 peptide fluorescence polarization, 2 h; 0.93% of 400,000 active; Potency, µM, without a hit: max response, negative = inhibition, hits mostly inhibitors; Vitamin D3 receptor (Homo sapiens), P11473; also: potency is read from the fitted curve at half-maximal effect; % is scaled to controls: 0 for no effect and ±100 for the full control effect
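Measured by FP: displacement of SRC2-3 coactivator peptide from VDR by library compounds, following a two-hour ambient incubation.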
CBFb-RUNX1 inh: qHTS Assay for Compounds Blocking the Interaction Between CBF-beta and RUNX1 for the Treatment of Acute Myeloid Leukemia; 230,000 tested, under 10 active; Potency, µM (top dose mostly 59.8 µM), for the others: top-dose activity, negative = inhibition, hits mostly inhibitors; Runt-related transcription factor 1 (Homo sapiens) + Core-binding factor subunit beta …; AlphaScreen CBFb-His/RUNX1-biotin binding, biochemical; also: % of control where 0% means no effect
Target sequence (Q01196 whole entry, looked up): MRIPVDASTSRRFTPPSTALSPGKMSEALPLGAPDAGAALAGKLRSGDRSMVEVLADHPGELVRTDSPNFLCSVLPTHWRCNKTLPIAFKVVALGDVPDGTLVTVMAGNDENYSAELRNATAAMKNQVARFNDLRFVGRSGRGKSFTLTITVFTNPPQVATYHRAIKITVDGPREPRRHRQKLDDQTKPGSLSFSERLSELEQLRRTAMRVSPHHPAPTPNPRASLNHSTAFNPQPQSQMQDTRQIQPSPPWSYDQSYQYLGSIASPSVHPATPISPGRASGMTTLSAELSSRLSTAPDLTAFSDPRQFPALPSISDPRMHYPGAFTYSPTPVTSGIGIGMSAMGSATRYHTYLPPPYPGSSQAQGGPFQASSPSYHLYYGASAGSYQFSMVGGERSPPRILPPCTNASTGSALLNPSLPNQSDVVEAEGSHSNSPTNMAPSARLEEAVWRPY
Target sequence (Q13951 whole entry, looked up): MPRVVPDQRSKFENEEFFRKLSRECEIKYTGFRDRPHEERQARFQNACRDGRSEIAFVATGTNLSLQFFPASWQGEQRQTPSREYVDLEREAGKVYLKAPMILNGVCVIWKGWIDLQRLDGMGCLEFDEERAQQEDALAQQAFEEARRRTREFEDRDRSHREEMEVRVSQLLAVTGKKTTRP
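Interaction loss through any mechanism counts as activity. Pre-formed complex of His-CBF-beta and biotin-RUNX1 (30 nM apiece) is incubated with compound 15 min, then with 50 ng nickel and 50 ng streptavidin beads for 90 min before AlphaScreen detection.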
PLK1 PBD inh: qHTS for Inhibitors of PLK1-PDB (polo-like kinase 1 - polo-box domain): Primary Screen | Plk1 PBD binding of FITC phosphopeptide, fluorescence polarization | AID 720504, 2013 | Potency, µM, for inactives: max response, negative = inhibition, actives largely listed as inhibitors | 2.8% of 360,000 active | Serine/threonine-protein kinase PLK1 (Homo sapiens), P53350; also: potency is read from the fitted curve at half-maximal effect; series mostly up to about 57 µM; % is scaled to controls: 0 for no effect and ±100 for the full control effect; nearly all actives have a fitted effect of over 65% in size
KCNH2 WT inh: qHTS for Inhibitors of KCHN2 3.1: Wildtype qHTS; activity change, % at 1.84 µM; AID 720551, 2013; U2OS, BacMam KCNH2, thallium flux FluxOr; stronger effect = lower value; Voltage-gated inwardly rectifying potassium channel KCNH2 (Homo sapiens), Q12809; 0.37% of 340,000 active;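 active = maximum activity change below -70%; inconclusive = maximum activity change between -70% and -50%; inactive = maximum activity change above -50%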; also: % is scaled to controls: 0 for no effect and ±100 for the full control effect
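U2OS cells were transduced with wild-type KCNH2 virus (2.03 x 10^8 / mL) for 4 h at room temperature, then cultured overnight at 37 C. Thallium flux was read with FluxOr dye. Rate constants were normalized to DMSO controls.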
MBNL1 CUG block: qHTS Assay for Inhibitors of MBNL1-poly(CUG) RNA binding. TR-FRET MBNL1-His/biotin-(CUG)12 binding, 665/545 ratio. Muscleblind-like protein 1 (Homo sapiens), Q9NR56. 0.036% of 280,000 active. Potency, µM (titrated, usually from 57.5 µM), without a hit: top-dose activity change, negative = inhibition, actives largely listed as inhibitors. AID 2675, 2010; active = well fitted inhibition curve with a large enough effect in the signal ratio, with a control signal flat, not every such curve was filed as active; inconclusive = small, poorly fitted or top-dose-only effect, or effect the other way, or a change in a side signal; inactive = no such curve, though single readings can be large or run the other way; the % refers to the signal ratio; also: potency is read from the fitted curve at half-maximal effect; % is scaled to controls: 0 for no effect and ±100 for the full control effect
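Ratiometric TR-FRET (665 over 545 nm, excitation 340 nm) tracks disruption of MBNL1-His/biotin-(CUG)12 complex after 60 min at room temperature, with compounds at 92 nM to 58 uM final.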
KCNH2 3.1 inh: qHTS for Inhibitors of KCHN2 3.1: Mutant qHTS; U2OS KCNH2 3.1, thallium flux FluxOr; stronger effect = lower value; activity change, % (tested at about 1.8 µM); 0.95% of 340,000 active; AID 720553, 2013;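 active = maximum activity change below -70%; inconclusive = maximum activity change from -70% to -50%; inactive = maximum activity change above -50%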;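 also: thallium influx rate constant from kinetic fluorescence after stimulation buffer; % is scaled to controls: 0 for no effect and ±100 for the full control effect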
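Thallium flux via FluxOr fluorescence (Red40 quencher, 45 min loading) in U2OS cells virally expressing the KCNH2 3.1 isoform (1.77 x 10^8 /mL virus, overnight at 37 C). Rate constants from 2-min kinetic reads post-stimulation, normalised to positive and negative controls.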
* = called active by the depositor; ? = inconclusive; / = no result given; [ ] = another dose, or the depositor's remark. Unless noted, calls follow the shape of the dose curve; as a rule, active = well fitted curve in the direction sought with a large enough effect; inconclusive = small, poorly fitted or top-dose-only effect, or another doubt; inactive = no such curve, though single readings can be large; an effect the other way counts as inactive or inconclusive.

SMILES	VDR inh	CBFb-RUNX1 inh	PLK1 PBD inh	KCNH2 WT inh	MBNL1 CUG block	KCNH2 3.1 inh
COc1ccc(CCNC(=O)CSc2nnc(C(C)N(C)C)n2Cc2ccccc2)cc1OC (stereo unspecified)	-14%	-6%	-2%	-30	-1%	-71*
CC1=C[C@@H](O)CC(C)(C)[C@@H]1/C=C/C(C)=C/C=C/C(C)=C/C=C/C=C(C)/C=C/C=C(C)/C=C/C1=C(C)C[C@H](O)CC1(C)C	28µM*	/	/	/	/	/
O=C(CSc1nnc(CN2CCOCC2)n1-c1ccc(Cl)cc1)N1CCc2ccccc21	79µM*	/	-12%	22	/	-8
COc1cc(/C=C/c2nc3cc(Cl)ccc3c(=O)n2-c2ccc(C)cc2C)cc(OC)c1OC	12%	/	/	/	/	/
COc1cc(-c2ccc(Nc3ccccc3C(=O)O)c(OC)c2)ccc1Nc1ccccc1C(=O)O	?	?	17µM*	-9	0%	-3
CC(C)(C)OC(=O)N1CCC(c2c(C(=O)NCc3ccco3)cnn2-c2ccccc2Cl)CC1	16%	/	/	/	/	/
CCOc1ccc(-n2c(N)c(C(=O)NCc3ccco3)sc2=S)cc1	?	-13%	21µM*	6	?	9
Cc1nn(C)c2c1c(C(F)(F)F)cc(=O)n2CC(=O)NCc1ccccc1Cl	10%	/	/	/	/	/
Clc1nnc(NC2CCCCC2)c(Cl)c1Cl	/	/	-4%	11	/	-77*
Cc1[nH][nH]c(=O)c1C(c1ccc(-c2ccccc2C(=O)O)o1)c1c(C)[nH][nH]c1=O	-9%	-29%	?	8	7%	10
COc1cccc(-c2nc(SCC(=O)Nc3ccc4c(c3)OCCO4)c(-c3ccc(C)cc3)[nH]2)c1	-1%	/	/	/	/	/
CC(C)(C)c1n[nH]c2c1CCCC2	-16%	4%	27µM*	-1	-5%[11.5 µM]	1
O=C(COc1ccccc1)Nc1nc(-c2cccnc2)cs1	8%	/	-18%	-15	/	-5
CNC(=O)c1[nH]cnc1C(=O)Nc1ccc(C)cc1	-17%	13%	-2%	-2	2%	7
COc1ccc(/C=C/C(=O)NC(=S)Nc2ccc(N3CCN(C(C)=O)CC3)cc2)cc1	-21%	8%	4%	-174*	1%	10
Cc1ccccc1OCC(O)CN1CCC(C)CC1 (stereo unspecified)	-4%	9%	-4%	11	-8%	-80*
O=C(c1cc2cc(Br)ccc2o1)N1CCOCC1	-7%	7%	3%	-5	0%	/
CCOC(=O)C(=O)Nc1cc([N+](=O)[O-])ccc1C	-2%	0%	-3%	3	19%	-1
Cc1sc(NC(=O)CCS(=O)(=O)c2ccccc2)c(C#N)c1C	89µM*	/	13µM*	-1	/	-7
COc1ccc(N2CCN(Cc3cccn3-c3nnc(N4CCN(C5CCCCC5)CC4)s3)CC2)cc1	-9%	/	/	/	/	/
CSCC[C@H](NC(=O)[C@H](Cc1ccccc1)NC(=O)[C@H](Cc1cnc[nH]1)NC(=O)CNC(=O)[C@@H](NC(=O)[C@H](C)NC(=O)[C@H](Cc1c[nH]c2ccccc12)NC(=O)[C@H](CC(C)C)NC(=O)[C@H](CC(N)=O)NC(=O)CN)[C@@H](C)O)C(N)=O	-7%	-3%	/	/	/	/
CSc1ccc(NC(=O)NCCCN2CCC(Cc3ccccc3)CC2)cc1	-1%	/	-6%	-48	-7%	-106*
CCc1ccccc1NC(=O)Cn1c(=O)n(CCCCCC(=O)NCc2ccc(C)cc2)c(=O)c2sccc21	9%	/	/	/	/	/
